Calls of active or inactive are those of the source. How the source made its calls, unless noted: active means hit-call score of the fitted dose curve at least 0.9, where 1 is the maximum; inactive means score below 0.9.

Read-out in assay [1]: Protein phosphatase 2A (PPP2R4), PTPA (gene 5524)
Kind of assay: LTEA_HepaRG_PPP2R4: Life Technologies and Expression Analysis (LTEA) Assay for Protein phosphatase 2A (PPP2R4) using HepaRG (AID 2283522). To be noted: mRNA level, 48 h; actives raise or lower the signal. In outline:
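HepaRG, 48 h exposure, 8-pt half-log series from 100 uM, 0.5% DMSO vehicle, duplicates. Readout: PPP2R4 mRNA, Fluidigm qRT-PCR, housekeeping-normalized. Bidirectional curve fit vs DMSO baseline.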

Read-out in assay [2]: Phosphatase and tensin (PTEN), PTEN (gene 5728)
Kind of assay: LTEA_HepaRG_PTEN: Life Technologies and Expression Analysis (LTEA) Assay for Phosphatase and tensin (PTEN) using HepaRG (AID 2283523). The conditions noted are these: mRNA level, 48 h; actives raise or lower the signal. The gist of the method:
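Expression of PTEN is quantified in the human liver line HepaRG following two days of dosing (top concentration 100 uM, half-log dilutions, 0.5% DMSO). Values derive from bidirectional curve fitting relative to DMSO controls.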

Read-out in assay [3]: solute carrier (SLC22A1), SLC22A1 (gene 6580)
Kind of assay: LTEA_HepaRG_SLC22A1: Life Technologies and Expression Analysis (LTEA) Assay for solute carrier (SLC22A1) using HepaRG (AID 2283524). To be noted: mRNA level, 48 h; actives raise or lower the signal. The gist of the method:
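Transcript induction or suppression of SLC22A1 in human HepaRG cultures is scored after 48 h chemical treatment, with DMSO (0.5%) as baseline for bidirectional fitting. Concentrations span eight half-log points topping at 100 uM.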

Read-out in assay [4]: Pyruvate Dehydrogenase Kinase 4 (PDK4), PDK4 (gene 5166)
Kind of assay: LTEA_HepaRG_PDK4: Life Technologies and Expression Analysis (LTEA) Assay for Pyruvate Dehydrogenase Kinase 4 (PDK4) using HepaRG (AID 2283525). To be noted: mRNA level, 48 h; actives raise or lower the signal. In outline:
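Eight-point, half-log concentration series (max 100 uM, 0.5% DMSO) applied to differentiated HepaRG cells for 48 h in duplicate. Endpoint: PDK4 mRNA induction or repression by qRT-PCR against DMSO baseline.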

Read-out in assay [5]: NAD(P)H dehydrogenase [quinone] 1 (NQO1), NQO1 (gene 1728)
Kind of assay: LTEA_HepaRG_NQO1: Life Technologies and Expression Analysis (LTEA) Assay for NAD(P)H dehydrogenase [quinone] 1 (NQO1) using HepaRG (AID 2283526). The conditions noted are these: mRNA level, 48 h; actives raise or lower the signal. The gist of the method:
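qRT-PCR read-out (Fluidigm TaqMan), normalized to three housekeeping genes, after 48 h chemical exposure of HepaRG cells. Concentrations: eight points, top 100 uM, half-log steps, 0.5% DMSO vehicle. Gain or loss of signal fitted relative to DMSO.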

Read-out in assay [6]: Nuclear factor erythroid 2-related factor 2 (Homo sapiens) (UniProt Q16236)
Kind of assay: LTEA_HepaRG_NFE2L2: Life Technologies and Expression Analysis (LTEA) Assay for Nuclear factor erythroid 2-related factor 2 (NFE2L2) Transcription Factor using HepaRG (AID 2283527). To be noted: mRNA level, 48 h; actives raise or lower the signal. The gist of the method:
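Human liver HepaRG line treated in duplicate for 48 h with an eight-point series topping at 100 uM. Gene expression of NFE2L2 by qRT-PCR, bidirectionally fitted against the vehicle control.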

Read-out in assay [7]: succinate dehydrogenase complex iron sulfur subunit B (SDHB), SDHB (gene 6390)
Kind of assay: LTEA_HepaRG_SDHB: Life Technologies and Expression Analysis (LTEA) Assay for succinate dehydrogenase complex iron sulfur subunit B (SDHB) using HepaRG (AID 2283528). To be noted: mRNA level, 48 h; actives raise or lower the signal. The gist of the method: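 HepaRG, 48 h exposure, 8-pt half-log series from 100 uM in 0.5% DMSO, duplicates. Readout: SDHB mRNA by Fluidigm qRT-PCR vs housekeeping genes; bidirectional fit relative to DMSO.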

Read-out in assay [8]: Signal transducer and activator of transcription 3 (Homo sapiens) (UniProt P40763)
Kind of assay: LTEA_HepaRG_STAT3: Life Technologies and Expression Analysis (LTEA) Assay for Signal transducer and activator of transcription (STAT3) using HepaRG (AID 2283529). To be noted: mRNA level, 48 h; actives raise or lower the signal. In outline:
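In this transcriptional endpoint, HepaRG cultures receive test chemicals at up to 100 uM for 48 h, tested in duplicate. STAT3 mRNA is normalized to ACTB, GAPDH and POLR2A.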

Read-out in assay [9]: solute carrier (SLCO1B1), SLCO1B1 (gene 10599)
Kind of assay: LTEA_HepaRG_SLCO1B1: Life Technologies and Expression Analysis (LTEA) Assay for solute carrier (SLCO1B1) using HepaRG (AID 2283530). To be noted: mRNA level, 48 h; actives raise or lower the signal. The gist of the method: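 SLCO1B1 transcript levels were quantified by TaqMan qRT-PCR using three housekeeping genes for normalization. This followed 48 h chemical exposure (100 uM top, half-log, 8 points, 0.5% DMSO) of HepaRG liver cells, with gain or loss fitted relative to DMSO.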

Read-out in assay [10]: sulfotransferase 2A1 (SULT2A1), SULT2A1 (gene 6822)
Kind of assay: LTEA_HepaRG_SULT2A1: Life Technologies and Expression Analysis (LTEA) Assay for sulfotransferase 2A1 (SULT2A1) using HepaRG (AID 2283531). To be noted: mRNA level, 48 h; actives raise or lower the signal. In outline:
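Expression change of SULT2A1, by qRT-PCR with three housekeeping-gene normalization, was scored bidirectionally versus DMSO. Cells: differentiated HepaRG, dosed in duplicate for 48 h across 8 points, highest 100 µM, half-log dilution, 0.5% DMSO.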

Read-out in assay [11]: Transforming Growth Factor (TGFA), TGFA (gene 7039)
Kind of assay: LTEA_HepaRG_TGFA: Life Technologies and Expression Analysis (LTEA) Assay for Transforming Growth Factor (TGFA) using HepaRG (AID 2283532). The conditions noted are these: mRNA level, 48 h; actives raise or lower the signal. The gist of the method:
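Gene expression of TGFA was quantified by qRT-PCR after human HepaRG cells were treated for 48 h with test chemicals (eight concentrations, highest 100 uM, 0.5% DMSO). Activity in either direction was fitted relative to DMSO.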

Read-out in assay [12]: Transforming Growth Factor (TGFB1), TGFB1 (gene 7040)
Kind of assay: LTEA_HepaRG_TGFB1: Life Technologies and Expression Analysis (LTEA) Assay for Transforming Growth Factor (TGFB1) Transporter using HepaRG (AID 2283533). The conditions noted are these: mRNA level, 48 h; actives raise or lower the signal. The gist of the method: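 TGFB1 transcript measured by qRT-PCR with normalisation to three housekeeping genes (ACTB, GAPDH, POLR2A); human HepaRG line treated in duplicate for 48 hr with an 8-point series topping at 100 uM, 0.5% DMSO vehicle, bidirectionally fitted.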

Read-out in another assay: TIMP1, TIMP1 (gene 7076)
Kind of assay: LTEA_HepaRG_TIMP1: Life Technologies and Expression Analysis (LTEA) Assay for TIMP1 using HepaRG (AID 2283534). The conditions noted are these: mRNA level, 48 h; actives raise or lower the signal. The gist of the method:
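Bidirectional change in TIMP1 transcript versus 0.5% DMSO, measured by TaqMan qRT-PCR with three housekeeping genes for normalization. HepaRG human liver cells dosed 48 h in duplicate, top concentration 100 uM with half-log dilutions.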

Read-out in assay [13]: Tumor necrosis factor receptor 1 (TNFRSF1A), TNFRSF1A (gene 7132)
Kind of assay: LTEA_HepaRG_TNFRSF1A: Life Technologies and Expression Analysis (LTEA) Assay for Tumor necrosis factor receptor 1 (TNFRSF1A) using HepaRG (AID 2283535). To be noted: mRNA level, 48 h; actives raise or lower the signal. The gist of the method:
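mRNA measured by qRT-PCR (TaqMan, Fluidigm arrays) against ACTB/GAPDH/POLR2A housekeepers after 48 h chemical exposure of HepaRG cells. Top concentration 100 uM, half-log 8-point series, duplicates; vehicle 0.5% DMSO, both fit directions.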

Read-out in assay [14]: Thyroid Hormone Responsive (THRSP), THRSP (gene 7069)
Kind of assay: LTEA_HepaRG_THRSP: Life Technologies and Expression Analysis (LTEA) Assay for Thyroid Hormone Responsive (THRSP) using HepaRG (AID 2283536). To be noted: mRNA level, 48 h; actives raise or lower the signal. In outline:
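Cell model: human HepaRG, approx. 100,000 cells/well, 0.5% DMSO vehicle. Exposure lasts 48 h; phenobarbital 1 mM serves as induction positive control. Gene expression is measured by qRT-PCR against three endogenous control genes.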

Read-out in assay [15]: Cellular tumor antigen p53 (Homo sapiens) (UniProt P04637)
Kind of assay: LTEA_HepaRG_TP53: Life Technologies and Expression Analysis (LTEA) Assay for Tumor Protein P53 (TP53) using HepaRG (AID 2283537). To be noted: mRNA level, 48 h; actives raise or lower the signal. In outline: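 HepaRG, 48 h exposure, top 100 uM, half-log 8-point, 0.5% DMSO vehicle, duplicates. Read: TP53 mRNA by TaqMan qRT-PCR, normalised to ACTB/GAPDH/POLR2A; bidirectional fit vs DMSO.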

Read-out in assay [16]: UDP glucuronosyltransferase (UGT1A1), UGT1A1 (gene 54658)
Kind of assay: LTEA_HepaRG_UGT1A1: Life Technologies and Expression Analysis (LTEA) Assay for UDP glucuronosyltransferase (UGT1A1) using HepaRG (AID 2283538). The conditions noted are these: mRNA level, 48 h; actives raise or lower the signal. In outline:
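HepaRG, 48 h chemical exposure (top 100 uM, half-log 8-pt, 0.5% DMSO vehicle), duplicate wells; qRT-PCR (TaqMan, Fluidigm array) for UGT1A1 mRNA, housekeeping-normalized; bidirectional curve fit vs DMSO baseline.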

Read-out in assay [17]: UDP glucuronosyltransferase (UGT1A6), UGT1A6 (gene 54578)
Kind of assay: LTEA_HepaRG_UGT1A6: Life Technologies and Expression Analysis (LTEA) Assay for UDP glucuronosyltransferase (UGT1A6) using HepaRG (AID 2283539). The conditions noted are these: mRNA level, 48 h; actives raise or lower the signal. In outline: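 Expression was quantified by TaqMan qRT-PCR on Fluidigm arrays with ACTB/GAPDH/POLR2A normalization and bidirectional fitting against 0.5% DMSO. HepaRG cells (~100,000/well) were treated in duplicate for 48 h at eight half-log concentrations up to 100 uM in serum-free induction medium.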

Read-out in assay [18]: X-box binding protein 1 (XBP1), XBP1 (gene 7494)
Kind of assay: LTEA_HepaRG_XBP1: Life Technologies and Expression Analysis (LTEA) Assay for X-box binding protein 1 (XBP1) using HepaRG (AID 2283540). The conditions noted are these: mRNA level, 48 h; actives raise or lower the signal. In outline:
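XBP1 transcript by qRT-PCR (housekeeping-normalized: ACTB, GAPDH, POLR2A) after 48 h chemical treatment of HepaRG cells, 8-point half-log series topping at 100 uM, vehicle 0.5% DMSO. Gain and loss of signal fitted relative to DMSO.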

Assay [19] can be described thus: LTEA_HepaRG_LDH_cytotoxicity: Cytotoxicity Assessment in the Life Technologies and Expression Analysis (LTEA) Assay (AID 2283563; active means hit-call score of the fitted dose curve at least 0.9, where 1 is the maximum). In outline:
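LDH release into culture medium read after 48 h chemical treatment of HepaRG cells. Duplicate wells, eight-point half-log series topping at 100 uM, 0.5% DMSO vehicle and baseline.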

Sequence of Nuclear factor erythroid 2-related factor 2 (Homo sapiens) (Q16236 whole entry, looked up): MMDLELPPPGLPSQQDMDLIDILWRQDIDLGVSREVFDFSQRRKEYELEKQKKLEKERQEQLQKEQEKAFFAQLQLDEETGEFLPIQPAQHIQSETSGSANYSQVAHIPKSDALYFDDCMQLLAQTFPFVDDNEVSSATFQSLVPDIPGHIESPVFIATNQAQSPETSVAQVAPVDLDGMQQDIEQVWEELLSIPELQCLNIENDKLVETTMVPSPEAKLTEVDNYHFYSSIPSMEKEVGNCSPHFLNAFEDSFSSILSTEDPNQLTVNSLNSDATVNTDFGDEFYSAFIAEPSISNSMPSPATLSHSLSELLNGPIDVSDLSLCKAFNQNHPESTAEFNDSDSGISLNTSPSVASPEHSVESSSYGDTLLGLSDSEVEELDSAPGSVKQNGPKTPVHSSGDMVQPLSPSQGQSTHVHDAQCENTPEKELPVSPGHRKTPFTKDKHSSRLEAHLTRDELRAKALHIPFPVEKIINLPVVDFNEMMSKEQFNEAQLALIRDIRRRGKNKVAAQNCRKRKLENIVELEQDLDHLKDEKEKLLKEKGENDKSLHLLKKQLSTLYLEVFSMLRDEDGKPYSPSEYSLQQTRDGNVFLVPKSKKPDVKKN
Sequence of Cellular tumor antigen p53 (Homo sapiens) (P04637 whole entry, looked up): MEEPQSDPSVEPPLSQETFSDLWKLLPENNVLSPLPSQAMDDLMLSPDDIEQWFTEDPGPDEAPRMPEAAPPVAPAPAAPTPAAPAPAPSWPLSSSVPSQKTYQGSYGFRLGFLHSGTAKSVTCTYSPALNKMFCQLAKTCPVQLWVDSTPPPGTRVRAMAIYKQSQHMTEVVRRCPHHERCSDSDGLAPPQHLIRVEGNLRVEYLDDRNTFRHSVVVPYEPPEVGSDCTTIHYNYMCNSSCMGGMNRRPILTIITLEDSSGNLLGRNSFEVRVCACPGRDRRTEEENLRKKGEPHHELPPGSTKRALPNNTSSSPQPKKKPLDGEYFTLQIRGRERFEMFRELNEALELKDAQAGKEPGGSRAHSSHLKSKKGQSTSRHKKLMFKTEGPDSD
Sequence of Signal transducer and activator of transcription 3 (Homo sapiens) (P40763 whole entry, looked up): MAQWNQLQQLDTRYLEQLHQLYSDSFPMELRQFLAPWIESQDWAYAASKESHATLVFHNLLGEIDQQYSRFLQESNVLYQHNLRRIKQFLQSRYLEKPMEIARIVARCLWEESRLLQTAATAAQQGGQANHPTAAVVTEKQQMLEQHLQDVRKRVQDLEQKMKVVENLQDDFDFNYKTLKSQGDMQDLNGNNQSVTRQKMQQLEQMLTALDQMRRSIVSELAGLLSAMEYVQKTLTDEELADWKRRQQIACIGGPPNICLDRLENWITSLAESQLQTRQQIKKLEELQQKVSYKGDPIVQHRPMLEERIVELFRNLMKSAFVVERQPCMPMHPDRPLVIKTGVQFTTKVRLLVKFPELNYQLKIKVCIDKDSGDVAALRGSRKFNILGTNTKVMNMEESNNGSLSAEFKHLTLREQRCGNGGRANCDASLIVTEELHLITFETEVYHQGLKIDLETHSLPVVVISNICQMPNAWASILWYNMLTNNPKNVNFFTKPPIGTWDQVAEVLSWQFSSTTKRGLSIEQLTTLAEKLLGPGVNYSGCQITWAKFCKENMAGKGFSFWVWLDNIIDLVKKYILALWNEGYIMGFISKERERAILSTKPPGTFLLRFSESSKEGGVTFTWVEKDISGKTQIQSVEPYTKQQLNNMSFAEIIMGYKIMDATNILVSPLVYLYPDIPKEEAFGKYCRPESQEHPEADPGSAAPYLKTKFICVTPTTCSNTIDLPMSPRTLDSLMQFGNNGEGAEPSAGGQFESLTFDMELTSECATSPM

Consider `CCOP(=O)(NC(C)C)Oc1ccc(SC)c(C)c1` (stereo not given), for which the compound was called inactive in [1], in assay [2], in assay [3], in assay [4], in [5] and in assay [6]. Moreover, the compound was called inactive in assay [7], in [8], in assay [9], in assay [10], in [11] and in assay [12]. In addition, the outcome with TIMP1, TIMP1 (gene 7076) is “inactive”; in assay [13], “inactive”; in [14] it was “inactive”; in assay [15], “inactive”; in assay [17], “inactive”; in assay [18] it was “inactive”. For the same compound, the result in assay [19] was inactive. In addition, in assay [16], the AC50 was 50 µM (active).

Regarding `CCOP(=O)(OCC)Oc1cc(C)nc(C(C)C)n1`, the compound was classed as inactive in [1], in assay [2], in assay [3], in assay [4], in assay [5] and in [6]. For the same compound, the result in assay [7], in assay [8], in assay [9], in [10], in [11] and in [12] was inactive. In addition, the outcome with TIMP1, TIMP1 (gene 7076) was “inactive”; in assay [13], “inactive”; in assay [14], “inactive”; in assay [15], “inactive”; in assay [16], “inactive”; in [17] it was “inactive”. In addition, the compound was called inactive in assay [18] and in [19].

Consider `CC(C)[C@H](C(=O)O[C@H](C#N)c1cccc(Oc2ccccc2)c1)c1ccc(Cl)cc1`, for which the call in assay [1], in assay [2], in assay [3], in [4], in [5] and in assay [6] was inactive. The outcome in assay [7], in [8], in assay [9], in assay [10], in assay [11] and in assay [12] was inactive. Also, the outcome with TIMP1, TIMP1 (gene 7076) was “inactive”; in assay [13] it was “inactive”; in assay [14] it was “inactive”; in assay [15], “inactive”; in assay [17], “inactive”; in assay [18], “inactive”. Besides, the compound was called inactive in assay [19]. Besides, the AC50 in assay [16] is 23.8 µM (active).

A word on the AC50: it is the concentration giving half of the maximal activity seen.

The values are drawn from PubChem BioAssay (EPA / NIEHS).
